Shown are actives, neighbours in structure and some others; about 2.3% of the full set was active somewhere.
LGR2 inh: Drosophila LGR2 receptor signaling inhibition; HEK293 LGR2, CRE-luciferase, bursicon-stimulated, 4 h; inhibition, % at 9.99 µM; 0.35% of 380,000 active;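 active = drop in luminescence signal, shown as inhibition above about 50% in the replicate tests, limit read from the data, passing the limit was not always enough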;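 also: agonist challenge used bursicon conditioned medium at about half maximal strength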
SENP6 block: SENP6 protease inhibition. Q9GZR1. Recombinant SENP6 catalytic domain, aminoluciferin luminescence. inhibition, % at 10 µM. 1.8% of 330,000 active. AID 2599;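 active = inhibition above about 50% at the single tested dose, limit read from the data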;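 also: plate controls were DMSO wells with enzyme for no effect and DMSO wells lacking enzyme for full effect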
SENP8 block-1: blocks the human protease SENP8; Q96LD8; purified SENP8, Z-RLRGG-aminoluciferin cleavage, luminescence; inhibition, % at 10 µM; 1.2% of 330,000 active; in the data active = inhibition above about 50%
Target sequence (Q96LD8 whole entry, looked up): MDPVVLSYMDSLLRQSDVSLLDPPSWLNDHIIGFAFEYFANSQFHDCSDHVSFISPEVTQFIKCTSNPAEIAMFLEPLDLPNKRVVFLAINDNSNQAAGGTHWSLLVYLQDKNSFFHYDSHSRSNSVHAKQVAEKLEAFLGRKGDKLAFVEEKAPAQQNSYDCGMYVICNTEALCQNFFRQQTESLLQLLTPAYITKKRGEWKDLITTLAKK
SENP7 inh: blocks the human protease SENP7. Q9BQF6. recombinant SENP7, Z-RLRGG-aminoluciferin luminescence, 40 min. inhibition, % at 5 µM. 1.5% of 330,000 active;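 active = inhibition above about 50% at the single test dose, limit read from the data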;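 also: plate controls were DMSO with enzyme for no effect and no enzyme buffer wells for full effect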
SENP8 block-2: SENP8 (human) protease inhibition; Q96LD8; AID 602440; recombinant SENP8, Nedd8 substrate fluorescence; inhibition, % at 20 µM; 0.64% of 360,000 active; in the data active = inhibition mostly above about 40%, no sharp cut-off; inactive = mostly below about 27%
HSP90 refold inh: HSP90 refolding inhibition in rabbit reticulocyte lysate; luciferase refolding luminescence, 3 h; inhibition, % at 5.6 µM; 0.91% of 290,000 active;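 active = inhibition above the screen-wide mean plus 3 SD, computed separately per campaign, cut at about 16% in these data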;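 also: 0% = DMSO wells and 100% = 60 µM geldanamycin wells; inhibitors lower the luminescence because luciferase stays unfolded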
SENP8 conf: human SENP8 inhibition, confirmed | shares compounds with SENP7 inh | Recombinant SENP8, Z-RLRGG-aminoluciferin luminescence, 60 min | inhibition, % at 12.5 µM | 40% of 6,200 active | AID 488912;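 active = mean inhibition across replicates above about 50%, limit read from the data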
SENP6 confirm: confirmation of human SENP6 protease inhibitors; shares compounds with SENP7 inh; recombinant SENP6, Z-RLRGG-aminoluciferin luminescence; inhibition, % at 12.5 µM; 58% of 6,200 active
SENP7 conf: confirmation of human SENP7 protease inhibitors; shares compounds with SENP7 inh; recombinant SENP7, Z-RLRGG-aminoluciferin luminescence, 40 min; inhibition, % at 12.5 µM; 69% of 6,200 active; AID 488917
Casp3 SENP sel: selectivity test for SENP inhibitors: human caspase-3 inhibition; shares compounds with SENP7 inh; purified caspase-3, Z-DEVD-aminoluciferin luminescence, 60 min; inhibition, % at 12.5 µM; 60% of 6,200 active;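 active = mean inhibition above about 50%, limit read from the data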;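 also: plate controls were enzyme with DMSO for no effect and wells without caspase-3 for full effect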
Target sequence (P42574 28-227 limits assumed): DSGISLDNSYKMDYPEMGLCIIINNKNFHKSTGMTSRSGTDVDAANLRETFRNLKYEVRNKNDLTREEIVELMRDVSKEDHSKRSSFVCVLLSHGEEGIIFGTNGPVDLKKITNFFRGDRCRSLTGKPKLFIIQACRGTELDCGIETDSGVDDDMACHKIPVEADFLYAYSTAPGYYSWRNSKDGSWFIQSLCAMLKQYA
Luc interf: luminescence interference (SENP counter-screen); 39% of 6,200 active; AID 488919; shares compounds with SENP7 inh; Pre-incubated SENP8/Z-RLRGG-aminoluciferin, luciferase luminescence interference; inhibition, % at 12.5 µM;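 active = mean inhibition above about 50% when retested at one dose, limit read from the data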;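 also: plate controls were DMSO wells with completed reaction for no effect and substrate without enzyme for full effect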
The depositor's hits bear a star; i = inactive; . = not tested or not shown; ! = not active in a repeat.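 The calls were made as follows, unless noted: active = mean inhibition above about 50% in the one-dose retest (limit read from the data); inactive = the rest.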

SMILES	LGR2 inh	SENP6 block	SENP8 block-1	SENP7 inh	SENP8 block-2	HSP90 refold inh	SENP8 conf	SENP6 confirm	SENP7 conf	Casp3 SENP sel	Luc interf
O=C(NCC1CC1)c1ccc2c3n(nc2c1)-c1ccccc1CO3	12	82*	78*	68*	-224	.	83*	84*	98*	92*	80*
Cc1noc(C)c1S(=O)(=O)N(C)C[C@@H]1OCCCC[C@@H](C)Oc2ccc(NC(=O)C3CCCCC3)cc2C(=O)N([C@@H](C)CO)C[C@H]1C	-3	.	.	.	.	.	.	.	.	.	.
O=C(NCc1ccco1)c1cnn2c(C(F)F)cc(-c3ccccc3)nc12	.	-6	-11	-1	-370	3	.	.	.	.	.
c1ccc(-c2n[nH]c(-c3ccccn3)n2)nc1	16	66*!	26	59*	6	1	53*	51*	78*	84*	61*
CCn1c(=O)c(C(=O)NCc2ccccc2OC)c(O)c2ccccc21	2	-13	7	5	-14	5	.	.	.	.	.
O=C1C=C(Nc2ccccc2C(=O)O)c2ccccc2C1=O	7	86*	86*	44	33	2	-8	93*	82*	46	37
C/C(=N\NC(=O)c1cc(C)[nH]n1)c1cccs1	.	17	1	19	4	0	.	.	.	.	.
COc1ccc(NC(=O)N(C)C[C@@H]2Oc3ccc(NC(=O)NC4CCCCC4)cc3C(=O)N([C@@H](C)CO)C[C@H]2C)cc1	-11	.	.	.	.	.	.	.	.	.	.
CN(C)c1ccc(C(=O)/C=C/c2ccccc2)cc1	7	84*	63*	79*	9	2	27	17	56*	30	45
Cc1ccc(S(=O)(=O)Cn2nnnc2C(C(C)C)N2CCSCC2)cc1 (stereo not drawn)	4	-2	-11	-10	15	3	.	.	.	.	.
O=c1c2ccccc2oc2cc(C#CC3(O)CCCCC3)ccc12	.	98*	95*	99*	11	.	98*	99*	102*	94*	75*
COc1cccc(OCc2nc3ncc(Br)cc3[nH]2)c1	.	1	-3	2	5	-5	.	.	.	.	.
O=C(c1ccc2c(c1)OCO2)N1CC(=O)N2[C@@H](CO)[C@H](c3ccc(C#Cc4ccccc4)cc3)[C@@H]2C1	21	.	.	.	.	.	.	.	.	.	.
O=C(Nc1ccc(O)cc1C(=O)O)c1cccs1	-7	50*	40	41	11	-3	52*	49	82*	79*	61*
CCC(CO)Oc1cc(NCc2ccccc2)c2ncn(C(C)C)c2c1 (stereo not drawn)	10	0	-1	11	13	.	.	.	.	.	.
COCCn1c(C)cc(C(=O)COC(=O)c2cccnc2SC)c1C	32	87*	78*	85*	7	.	86*	86*	98*	91*	69*
Cc1nc2sc(-c3ccccc3)cc2c(=O)[nH]1	11	86*	76*	-6	-64	17*	37	82*	98*	92*	29
Oc1ccccc1/C=C/c1noc(-c2ccccc2O)n1	-101	-6	3	52*	-122	-5	-5	1	79*	38	5
Cc1ccc(C2=NN(S(C)(=O)=O)C(c3ccc4c(c3)OCO4)C2)cc1 (stereo not drawn)	-42	68*	50	59*	12	-7	34	63*	90*	71*	42
C[C@@H]1CN([C@H](C)CO)C(=O)c2cc(C#Cc3ccccc3)cnc2O[C@H]1CN(C)S(=O)(=O)c1ccccc1F	19	.	.	.	.	.	.	.	.	.	.

Source: PubChem BioAssay (several laboratories)
